This is a sample that favours compounds with a hit; in the whole collection about 3.2% have one here.
TWEAK-Fn14 inh = inhibitors of TWEAK-Fn14 signaling, primary screen, luciferase reporter cells, uHTS | AID 1159606, 2016 | TWEAK-stimulated Fn14 reporter cells, luciferase luminescence, 8 h | inhibition, % at 10 µM | 360,000 compounds, 2% hits; in the data active = inhibition above about 50%
EWS-Fli inh = EWS/Fli-driven NR0B1 reporter inhibitors, primary screen, A673 cells, NR0B1 luciferase, luminescence, MLPCN library. AID 651661, 2012. inhibition, % at 12.6 µM. viability-normalised. 350,000 compounds, 0.67% hits;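 active = mean inhibition of at least 50% after viability correction, with every replicate also passing that limit; inconclusive = mean reaches 50% but only one of two replicates passes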;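 also: firefly luciferase signal divided by Alamar Blue viability fluorescence both relative to DMSO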
PAX8 inh HTS = inhibitors of PAX8-driven TPO luciferase reporter, primary screen, RMG-I cells, single concentration; SteadyGlo, 24 h; 360,000 compounds, 1.2% hits; inhibition, % at 12.6 µM;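 active = mean replicate inhibition at least 60% with every replicate also reaching 60%; inconclusive = only one of the two criteria is met; inactive = mean below 60% and not all replicates reaching 60%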;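 also: luciferase light reporting Pax8 driven TPO promoter activity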
LGR2 antag = inhibitors of bursicon-induced LGR2 CRE-luciferase signal, primary screen, cell-based, HEK293, CRE-luciferase reporter, bursicon stimulation. Drosophila bursicon receptor LGR2 (rickets). bursicon-stimulated, 4 h. inhibition, % at 9.99 µM. 380,000 compounds, 0.35% hits. AID 720647, 2013;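 active = drop in luminescence signal, shown as inhibition above about 50% in the replicate tests, limit read from the data, passing the limit was not always enough; inconclusive = probably only some replicates passing the limit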;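 also: agonist challenge used bursicon conditioned medium at about half maximal strength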
LMP1 NFkB inh = EBV LMP1-driven NF-kappaB luciferase reporter inhibitors, primary screen, cell-based, luminescence, single point; LMP1-induced NF-kappaB luciferase reporter cells; AID 504558, 2011; inhibition, % at 12.5 µM; 350,000 compounds, 0.69% hits; in the data active = inhibition above about 41%; inconclusive = no clear call, values can overlap the other calls
TROY NFkB inh = inhibitors of TROY-driven NF-kB signaling, primary screen, Q293 LMP1-TROYcd cells, NF-kB luciferase, uHTS; Q293 LMP1-TROYcd NF-kB luciferase reporter, 4 h; inhibition, % at 10 µM; 360,000 compounds, 0.98% hits;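 active = compounds whose plate-normalised and pattern-corrected inhibition of the luciferase reporter signal at the single screening dose is 50% or more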
Large screens that a line does not name were inactive.

O=C(C[C@H]1CC[C@H]2[C@@H](COC[C@H](O)CN2C(=O)Nc2cc(Cl)cc(Cl)c2)O1)NCC1CCCCC1	none (no result: TWEAK-Fn14 inh, LMP1 NFkB inh, TROY NFkB inh)
CC(C)CC(=O)NC(c1cccs1)c1ccc2cccnc2c1O (stereo not given)	none (no result: EWS-Fli inh, PAX8 inh HTS, LGR2 antag)
CCCC(=O)NC(c1ccc2c(c1)OCO2)c1cc(Cl)c2cccnc2c1O (stereo not given)	none (no result: EWS-Fli inh, PAX8 inh HTS, LGR2 antag)
CC(=O)NC(c1ccc2ccccc2c1)c1ccc2cccnc2c1O (stereo not given)	PAX8 inh HTS 92.7, LMP1 NFkB inh 48.9
C=C1CCC[C@]2(C)C[C@H]3OC(=O)C(CN4CC(C)OC(C)C4)[C@H]3C[C@@H]12 (stereo not given in full)	none
COCCCNc1ccn2nc(-c3ccc(OCc4ccccc4)cc3)cc2n1	TWEAK-Fn14 inh 78 (no result: LMP1 NFkB inh)
Cc1nc(SCC(=O)Nc2nc3ccccc3s2)c(C#N)c(C)c1C	TWEAK-Fn14 inh 106.8, EWS-Fli inh 87.4, PAX8 inh HTS 107.9, LGR2 antag 92.8, LMP1 NFkB inh 84.4, TROY NFkB inh 91.7
C/C(=N\NC(=O)c1cccc2ccccc12)c1cccs1	none
CCC(=O)NC(c1cccs1)c1ccc2cccnc2c1O (stereo not given)	PAX8 inh HTS 66.3, LMP1 NFkB inh 74.2
C[C@H](CO)N1C[C@H](C)[C@H](CN(C)S(C)(=O)=O)Oc2c(NC(=O)c3cnccn3)cccc2C1=O	none (no result: TWEAK-Fn14 inh, PAX8 inh HTS, LMP1 NFkB inh, TROY NFkB inh)
Cc1nc(SCC(=O)Nc2nccs2)c(C#N)c(C)c1C	TWEAK-Fn14 inh 75.6, EWS-Fli inh 71.9, LMP1 NFkB inh inconclusive, TROY NFkB inh 72.7
CNC[C@H]1Oc2c(NC(=O)Nc3ccc4c(c3)OCO4)cccc2C(=O)N([C@H](C)CO)C[C@@H]1C	none (no result: TWEAK-Fn14 inh, LMP1 NFkB inh, TROY NFkB inh)
O=C(NCC(=O)N(c1ccc(F)cc1)C(C(=O)NC1CCCCC1)c1cccnc1)c1ccco1 (stereo not given)	none
CO[C@H]1CN(C)C(=O)c2cc(NC(=O)c3cc(C)on3)ccc2OC[C@H](C)N(C(C)=O)C[C@@H]1C	none (no result: TWEAK-Fn14 inh, PAX8 inh HTS, LMP1 NFkB inh, TROY NFkB inh)
Cc1cccc(S(=O)(=O)N[C@H]2CC[C@H](CCNC(=O)Nc3cc(F)ccc3F)O[C@@H]2CO)c1	none (no result: TWEAK-Fn14 inh, LMP1 NFkB inh, TROY NFkB inh)
CCOC(=O)c1c(C)nc2c(C)cccn12	TWEAK-Fn14 inh 84 (no result: EWS-Fli inh, PAX8 inh HTS, LGR2 antag, TROY NFkB inh)
COc1cc(Cl)cc(C(c2c(C(=O)O)[nH]c3ccccc23)c2c(C(=O)O)[nH]c3ccccc23)c1O	LMP1 NFkB inh 48
C=CC[C@]1(C(=O)NCc2ccccc2)N=C(c2ccc(OCCCO)cc2)O[C@H]1c1ccccc1	none (no result: TWEAK-Fn14 inh, LGR2 antag, LMP1 NFkB inh, TROY NFkB inh)
COCC(=O)N1C[C@@H](C)[C@H](OC)CN(C)C(=O)c2ccc(NC(=O)C3CCC3)cc2OC[C@H]1C	none (no result: TWEAK-Fn14 inh, PAX8 inh HTS, LMP1 NFkB inh, TROY NFkB inh)
CCOC(=O)c1ccc2ncc(C(=O)OCC)c(Nc3ccc(N4CCOCC4)cc3)c2c1	TWEAK-Fn14 inh 53, LGR2 antag 55
Cc1ccc(C(=O)O/N=C(\N)c2ccccn2)cc1C	TWEAK-Fn14 inh 99.0, EWS-Fli inh 74.4, PAX8 inh HTS 82.6, LGR2 antag 97.5, LMP1 NFkB inh 55.8, TROY NFkB inh 80.9
O=C(c1cc(S(=O)(=O)NCc2ccco2)ccc1Br)N1CCOCC1	LMP1 NFkB inh 70.9
COC(=O)C[C@@H]1CC[C@H]2[C@H](COc3ccc(NC(=O)Nc4cccc(C#N)c4)cc3C(=O)N2C)O1	none (no result: TWEAK-Fn14 inh, LMP1 NFkB inh, TROY NFkB inh)
c1ccc(-c2nnc(-c3ccccn3)nn2)nc1	none
COc1ccccc1C(=O)Nc1c[nH]c(=O)[nH]c1=O	LMP1 NFkB inh 52
Cc1ccc(C(=O)c2coc3c2C(=O)C(=O)c2ccccc2-3)cc1	none (no result: EWS-Fli inh, PAX8 inh HTS, LGR2 antag)
CO[C@@H]1CN(C)C(=O)c2ccc(NC(=O)c3ccc4c(c3)OCO4)cc2OC[C@@H](C)NC[C@@H]1C	none (no result: TWEAK-Fn14 inh, LMP1 NFkB inh, TROY NFkB inh)
CCOC(=O)C1=C(N)N(c2ccccc2)C2=C(C(=O)CCC2)C1c1cccnc1 (stereo not given)	TWEAK-Fn14 inh 52 (no result: EWS-Fli inh)
C[C@H](CO)N1C[C@H](C)[C@H](CN(C)Cc2ccc(C(=O)Nc3ccccc3N)cc2)OCCCC[C@H](C)Oc2ccc(N(C)C)cc2C1=O	none (no result: TWEAK-Fn14 inh, LGR2 antag, LMP1 NFkB inh, TROY NFkB inh)
c1ccc(-c2cccc(-c3ccccn3)n2)nc1	LMP1 NFkB inh 52.9 (no result: PAX8 inh HTS)
Cc1cccc(/C(N)=N/OC(=O)C23CC4CC(CC(C4)C2)C3)c1	TROY NFkB inh 60.2 (no result: LGR2 antag)
CC1CCN(c2ccc(-c3cccs3)nn2)CC1	TWEAK-Fn14 inh 105, EWS-Fli inh 89, PAX8 inh HTS 84, LGR2 antag 75, LMP1 NFkB inh 57, TROY NFkB inh 66
Cc1ccccc1S(=O)(=O)N[C@H]1CC[C@@H](CCNS(=O)(=O)c2cccc(F)c2)O[C@H]1CO	none (no result: TWEAK-Fn14 inh, LMP1 NFkB inh, TROY NFkB inh)
C[C@@H]1CCCCO[C@@H](CN(C)C)[C@H](C)CN([C@H](C)CO)C(=O)c2cc(NC(=O)Nc3ccc(C(F)(F)F)cc3)ccc2O1	PAX8 inh HTS 63 (no result: TWEAK-Fn14 inh, LGR2 antag, LMP1 NFkB inh, TROY NFkB inh)
Cc1ccc(SCc2cc(=O)[nH]c(/N=C(\N)Nc3ccccc3Sc3ccccc3)n2)cc1	TWEAK-Fn14 inh 65.5 (no result: EWS-Fli inh)
CCC(=O)N(CC)C1=C(O)c2ccccc2C(=O)C1=O	none (no result: PAX8 inh HTS)
CN(CCOc1ccc(Cl)cc1)C(=O)c1cccc(S(=O)(=O)N2CCN(c3ccccc3)CC2)c1	TWEAK-Fn14 inh 50
CC1=NN(c2ccccc2)C(=O)/C1=C/C=C/C=C/N(C)C	none
C[C@H]1CCCCO[C@H](CN(C)C(=O)Nc2ccc(F)cc2)[C@@H](C)CN([C@@H](C)CO)C(=O)c2cc(NC(=O)Nc3ccc(C(F)(F)F)cc3)ccc2O1	PAX8 inh HTS 84 (no result: TWEAK-Fn14 inh, LMP1 NFkB inh, TROY NFkB inh)
C[C@H]1CN([C@@H](C)CO)C(=O)c2cc(/C=C/c3ccccc3)cnc2O[C@H]1CN(C)C	none (no result: TWEAK-Fn14 inh, PAX8 inh HTS, LMP1 NFkB inh, TROY NFkB inh)
COc1ccccc1C(=O)Nc1nc2ccc(S(C)(=O)=O)cc2s1	none (no result: EWS-Fli inh, PAX8 inh HTS, LGR2 antag)
Cc1ccc(NC(=S)c2nc3ccccc3s2)cc1	TWEAK-Fn14 inh 78, TROY NFkB inh 55 (no result: EWS-Fli inh, PAX8 inh HTS, LGR2 antag)
CCC(=O)N1C[C@@H](O)COC[C@@H]2O[C@H](CC(=O)NCC3CCCCC3)CC[C@H]21	none (no result: TWEAK-Fn14 inh, LMP1 NFkB inh, TROY NFkB inh)
O=C1C=CC(=O)c2c(O)c(N3CCN(CCO)CC3)c(Cl)c(O)c21	LMP1 NFkB inh 71.5
CCC(=O)Nc1ccc2c(c1)C(=O)N(C)C[C@@H](OC)[C@@H](C)CN(Cc1cccnc1)[C@H](C)CO2	none (no result: TWEAK-Fn14 inh, PAX8 inh HTS, LMP1 NFkB inh, TROY NFkB inh)
N#CC(Cc1ccccc1OC(F)F)c1nc2ccccc2[nH]1 (stereo not given)	PAX8 inh HTS 76
CC1=C(CC(=O)c2ccc(Cl)cc2)C(=O)c2ccccc2C1=O	TWEAK-Fn14 inh 72, TROY NFkB inh 70 (no result: EWS-Fli inh, PAX8 inh HTS, LGR2 antag)
COc1ccc(-c2nc(NC(=O)c3ccc(OCC(=O)N4CCOCC4)c(OC)c3)sc2C)cc1	TWEAK-Fn14 inh 58
CCCc1cc(=O)[nH]c(SCC(=O)Nc2ccc(Br)cc2Br)n1	TROY NFkB inh 68
N#Cc1c([N+](=O)[O-])cc([N+](=O)[O-])cc1S(=O)(=O)Cc1ccccc1	EWS-Fli inh inconclusive, PAX8 inh HTS 101.0, TROY NFkB inh 51.6

High-throughput results deposited in PubChem by several laboratories.
